From PubChem BioAssay AID651784 (National Center for Advancing Translational Sciences (NCATS), 2012) come the findings set out here.

The structures appear in SMILES notation. Inconclusive results are not listed. Active and inactive are the calls of the source. Calls follow the shape of the dose curve; as a rule, active = well fitted inhibition curve with a large enough effect; inconclusive = small, poorly fitted or top-dose-only effect; inactive = no such curve, though single readings can be large or run the other way.
Potency is read from the fitted curve at half-maximal effect.

The assay can be described thus: Acumen qHTS Assay for Inhibitors of the mTORC1 Signaling Pathway in MEF (Tsc2-/-, p53-/-) Cells: Hit Validation.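 Also: phospho-rpS6 Ser235/236 immunofluorescence normalized to propidium iodide cell count; nearly all actives have a fitted effect of over 65% in size.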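 As to activity change, negative = inhibition: cells exposed to compound for 24 hours; plate controls were DMSO for no effect and 7.5 nM rapamycin control for full effect.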 The note with it: Acumen imaging; activity change, negative = inhibition: at 37.3 µM (top of the series). Background: In qHTS, concentration-response curves come from the screen itself.
As for `Cc1ccc(NC(=O)c2c(NC(=O)C(F)(F)F)sc3c2CCCCC3)cc1`, the activity change, negative = inhibition is -36.6%.

For `CCCCOc1ccc(Cn2c(=O)sc3ccccc32)cc1`, the activity change, negative = inhibition was -17%.

Turning to `CCCCOCc1cc(CN2CCN(c3cccc(Cl)c3)CC2)c(O)c2ncccc12`, the Potency was 2.61 µM (active).

On to `COc1ccc(CCN2CCC(CNC(=O)c3cnn(-c4cccc(Cl)c4)c3C3CCN(C(=O)OC(C)(C)C)CC3)CC2)cc1`, for which the Potency was 6.56 µM (active).

Turning to `Cc1cc(C)cc(Nc2cc(C(=O)NCCCN(C)C3CCCCC3)c3ccccc3n2)c1`, the activity change, negative = inhibition is -88.5%.

On to `CCC(Sc1nncn2c1cc1oc(C)cc12)C(=O)Nc1ccc(F)cc1` (stereo unspecified), for which the activity change, negative = inhibition was 12.3%.

`COc1ccc(CNC(=O)c2nc(S(=O)(=O)Cc3ccccc3)ncc2Cl)cc1`: the activity change, negative = inhibition is -99.8%.

Take `Cc1nn(CCCC(=O)NCc2cccc(Cl)c2)c(=O)c2c1sc1ccccc12`: the activity change, negative = inhibition was -2.73%.

Regarding `CCCCCn1c(=N)n(CC(O)COc2cccc(C)c2)c2ccccc21` (stereo unspecified), the Potency is 5.85 µM (active).

`CCC(=O)C1=C(c2ccc(Cl)cc2)N(C(=O)CC)n2c(C)nnc2S1`: the activity change, negative = inhibition was -10.3%.

For the molecule `Cc1cccc(-n2cnc3cc(C(=O)NC4CCCCCC4)ccc32)c1`, the Potency was 18.5 µM (active).

`COc1ccc(-c2nc(C)c(CCNC(=O)c3ccccc3Br)s2)cc1OC`: the activity change, negative = inhibition was -7.02%.

Consider `Cc1nn(CC(=O)N2CCN(c3ccccc3F)CC2)c(=O)c2cccn12`, for which the activity change, negative = inhibition turned out to be 2.89%.

Regarding `Cc1ccc(O)c(C(CC(=O)NCC2(c3ccccc3)CCCC2)c2ccccc2)c1` (stereo unspecified), the activity change, negative = inhibition amounted to 2.09%.

`Cc1ccccc1OCCn1c(=N)n(C(C)C)c2ccccc21`: the Potency is 8.26 µM (active).

As to `CCCN1C(=O)C(Cc2nc3ccccc3c(=O)n2CC)c2ccccc21` (stereo unspecified), the activity change, negative = inhibition was -1.87%.
